A selection: hits, their analogues and other compounds. The true share with any hit is near 0.44%.
ABCB6 inh 2 = human ABCB6 transporter inhibition. K562-ABCB6 porphyrin accumulation, flow cytometry, 1 h; hits give low values. fluorescence ratio to DMSO, % at 10 µM. actives 0.19% (n = 360,000). Q9NP58. AID 602162;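 active = fluorescence ratio to DMSO below 75%, the collection mean minus 3 SD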;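 note: signal is porphyrin accumulated inside mitochondria; 100% equals median channel fluorescence of DMSO control wells; lower ratio means ABCB6 inhibition with less porphyrin fluorescence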
PolyA inh = blocks polyadenylation in yeast reporter cells. S. cerevisiae SKY197-pL101 polyadenylation reporter, beta-gal luminescence; efflux-impaired pdr1/pdr3 knockout yeast; score 100 = 6 SD above DMSO. activity score, % at 12 µM. actives 0.02% (n = 300,000);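 active = lowest replicate activity score at least 50, where 100 means six control SD above control mean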;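 note: yeast exposed to compound for 9 h at 30 °C; higher score means more reporter readthrough which indicates perturbed polyadenylation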
VLA-4 inh = inhibition in a human VLA-4 binding assay. P13612. VLA-4 expressing cells, ligand binding flow cytometry. inhibition, % (about 7 µM as worked out from the volumes in the protocol). actives 0.2% (n = 330,000); in the data active = inhibition above about 50%
Target sequence (P13612 whole entry, looked up): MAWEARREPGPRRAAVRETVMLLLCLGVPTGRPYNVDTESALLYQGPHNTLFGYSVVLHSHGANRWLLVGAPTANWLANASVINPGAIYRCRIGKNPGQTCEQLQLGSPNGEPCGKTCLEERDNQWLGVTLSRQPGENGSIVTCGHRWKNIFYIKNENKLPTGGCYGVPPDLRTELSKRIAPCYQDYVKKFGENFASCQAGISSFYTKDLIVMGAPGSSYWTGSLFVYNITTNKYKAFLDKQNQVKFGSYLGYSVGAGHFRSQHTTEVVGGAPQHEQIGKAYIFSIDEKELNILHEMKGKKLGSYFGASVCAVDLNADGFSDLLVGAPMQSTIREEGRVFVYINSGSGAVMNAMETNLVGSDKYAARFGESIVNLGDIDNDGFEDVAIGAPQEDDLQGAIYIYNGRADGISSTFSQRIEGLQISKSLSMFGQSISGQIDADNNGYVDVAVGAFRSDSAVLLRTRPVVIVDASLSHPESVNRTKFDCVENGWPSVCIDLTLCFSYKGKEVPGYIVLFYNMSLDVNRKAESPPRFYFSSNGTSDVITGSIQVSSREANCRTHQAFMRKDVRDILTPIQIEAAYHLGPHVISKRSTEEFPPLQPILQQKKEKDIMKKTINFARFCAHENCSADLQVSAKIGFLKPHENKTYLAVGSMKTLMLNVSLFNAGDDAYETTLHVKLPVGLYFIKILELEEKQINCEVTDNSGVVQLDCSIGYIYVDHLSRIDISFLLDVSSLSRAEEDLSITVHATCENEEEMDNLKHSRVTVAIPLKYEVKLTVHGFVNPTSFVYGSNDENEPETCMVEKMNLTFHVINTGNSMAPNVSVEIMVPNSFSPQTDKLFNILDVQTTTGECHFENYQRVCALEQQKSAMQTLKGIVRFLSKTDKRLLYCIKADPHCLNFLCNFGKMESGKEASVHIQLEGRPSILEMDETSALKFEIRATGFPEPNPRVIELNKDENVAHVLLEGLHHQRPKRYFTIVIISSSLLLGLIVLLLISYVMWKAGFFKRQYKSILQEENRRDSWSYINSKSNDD
GASC-1 inh = inhibitors of human GASC-1 (JMJD2C) demethylase; Q9H3R0; GST-JMJD2C(1-420) H3K9me3 demethylation, DELFIA europium; inhibition, % at 2.35 µM; actives 0.069% (n = 330,000);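 active = more than half of a compound's replicate wells show inhibition beyond 50%, single wells judged on their own value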;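 note: signal counts dimethyl H3K9 product captured on neutravidin plate; 0% = median of DMSO wells and 100% = 0.3 times that DMSO median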
VLA-4 mod pick = confirmation of allosteric modulators of human VLA-4 integrin. actives 2% (n = 1,300). inhibition, % at 6.7 µM. U937 cells, HUTS-21 LIBS mAb binding, flow cytometry; LDV ligand present at threefold Kd. shares compounds with VLA-4 inh; in the data active = inhibition above about 40%;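 note: 0% = ligand without compound and 100% = no ligand background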
Numbers without * were called inactive; nt = not tested or not shown.

SMILES	ABCB6 inh 2	PolyA inh	VLA-4 inh	GASC-1 inh	VLA-4 mod pick
NS(=O)(=O)c1cccc(NC(=O)CCN2C(=O)C3CCCCC3C2=O)c1 (stereo not drawn)	93	nt	53*	6	-5
CSc1ccc(/C=N/NC(=O)c2cccc(O)c2)cc1	87	-6	-8	-9	nt
CC(C(=O)NC1CCCC1)N1CCN(Cc2ccccc2)CC1 (stereo not drawn)	93	8	4	2	nt
COc1ccc(-c2oc3ccccc3c(=O)c2OCC(=O)O)cc1	99	11	10	-20	nt
CCOc1cc(/C=C2\C(=N)N3N=C(S(C)(=O)=O)SC3=NC2=O)ccc1OCCOc1cccc(OC)c1	107	-6	43	-27	-13
COc1ccccc1NS(=O)(=O)c1ccc(-c2cnc(C3CC3)o2)cc1	107	20	10	7	nt
CC[C@@H]1C=C(C(=O)O)[C@H](c2ccc(Cl)cc2)N1S(=O)(=O)c1ccc(C)cc1	101	nt	-40	nt	nt
COc1cccc(C2CC(=O)Nc3cc(OC)c(OC)c(OC)c32)c1OC (stereo not drawn)	89	8	2	-8	-1
Cc1ccc(C)c(N2CCN(C(=O)c3ccc(Cl)c(NC4=NC5CS(=O)(=O)CC5S4)c3)CC2)c1 (stereo not drawn)	101	15	-4	-4	0
CCNc1nc(NCC)nc(-n2nc(C)cc2C)n1	97	-6	15	18	0
Cc1ccc(C)c(N2CCN(C(=O)Cc3ccc(NC4=NC5CS(=O)(=O)CC5S4)cc3)CC2)c1 (stereo not drawn)	97	-12	56*	-22	-2
COc1cccc(-c2cc(C(=O)N3CCN(Cc4ccc5c(c4)OCO5)CC3)on2)c1	104	2	55*	8	19
Cc1cc(=O)oc2cc(OC(C)C(=O)NCCCN3CCCC3=O)c(Cl)cc12 (stereo not drawn)	90	4	52*	4	-3
O=C1c2ccccc2S(=O)(=O)N1CC1CC(c2ccc(Cl)cc2)=NO1 (stereo not drawn)	94	0	7	5	nt
COC(=O)c1ccccc1NC(=O)C1CCN(C(=O)c2cc(OC)cc(OC)c2)CC1	102	-10	5	1	-5
CC1CCN(C(=O)Cn2c(=O)oc3ccccc32)CC1	100	-5	0	-18	nt
O=C1N/C(=C/c2cccn2-c2ccccc2)C(=O)N1Cc1ccccc1F	90	-21	7	-4	nt
COc1ccc(-n2nc(C(=O)NCC(=O)NCCCN3CCN(C)CC3)c3ccccc3c2=O)cc1OC	98	1	1	-2	nt
Cc1cc(Oc2ccccc2)nc(SCC(=O)Nc2ccccc2)n1	94	-6	70*	-9	6
O=C(c1cc(-c2cccs2)nc2ccccc12)N1CCN(c2ccccc2)CC1	98	16	11	-2	nt
Cc1sc2nc(N)sc2c1C	96	nt	4	2	nt
CCC(=O)c1cn(CC(=O)Nc2ccc(C)cc2)c2ccccc12	93	19	5	-1	2
Cc1ccc(C(=O)NCc2ccc3c(c2)OCO3)cc1N1CCCC1=O	99	1	7	-11	nt
Cc1[nH]c2ccccc2c1/C=N/NC(=O)c1ccccc1	96	10	45	6	-7
C=CCn1c(SCC2CCCCO2)nc2sc(CC)cc2c1=O (stereo not drawn)	96	3	4	6	nt
SMILES	ABCB6 inh 2	PolyA inh	VLA-4 inh	GASC-1 inh	VLA-4 mod pick
Nc1nc(F)nc2c1ncn2[C@@H]1O[C@H](CO)[C@@H](O)[C@@H]1O	96	18	19	-23	nt
Cc1ccccc1Oc1ccc(NC(=O)C2CC=CCC2C(=O)O)cc1 (stereo not drawn)	93	14	54*	-4	5
Nc1ncnc(Nc2ccccc2)n1	94	12	54*	1	-5
CC1CCCN(C(=O)CSc2nnc(-c3ccco3)n2C)C1 (stereo not drawn)	162	-1	6	-4	nt
COc1ccc([C@H]2C(C(=O)O)=C[C@@H](C(C)(C)C)N2S(=O)(=O)c2ccc(C)cc2)cc1OC	103	nt	40	nt	1
CCC(=O)c1cn(CC(=O)Nc2ccccc2F)c2ccccc12	99	9	11	nt	3
CC1CCCN(C(=O)c2ccc3c(c2)OCCO3)C1 (stereo not drawn)	96	nt	50*	-2	-6
COC(=O)CC1C(=O)NCCN1C(=S)Nc1ccccc1Cl (stereo not drawn)	102	-20	53*	-13	2
COc1cc(NC(=O)Cn2cnc(S(=O)(=O)N3CCCCC3)c2)cc(OC)c1OC	98	3	-1	1	nt
Cc1ccc(C(=O)OCC(=O)Nc2ccc(S(N)(=O)=O)cc2)c(O)c1	96	-12	5	-10	6
Cc1ccccc1-c1nc2cc(Cl)ccc2c(=O)o1	99	-26	40	-5	-15
CCOc1ccc(S(=O)(=O)NCc2ccccc2Cl)cc1C(N)=O	96	13	15	-4	nt
CCOc1ccccc1C1CC(=O)Nc2cc(OC)c(OC)c(OC)c21 (stereo not drawn)	207	-3	7	-3	-2
O=C(Nc1ccccc1)Nc1ccncc1	99	4	62*	-6	-10
COc1ccc(CNC(=O)C[C@H]2C[C@H](C(=O)N3CCOCC3)[C@@]3(CCC4CCCC4)c4[nH]c5cc(CCC(=O)N(C)C)ccc5c4CCN3C2=O)cc1OC	97	nt	nt	nt	nt
COc1ccccc1NC(=O)c1c(C)oc2c1CCCC2	100	-1	93*	-2	4
Cn1cc(CN2CCC(n3nccc3NC(=O)CCOc3ccccc3)CC2)cn1	104	-18	-108	-5	nt
CCn1c(/C=N/Nc2ccc(C(=O)O)cc2)nc2ccccc21	92	13	47	-7	12
COc1ccc(S(=O)(=O)Nc2cccc3c2O[C@@H](CN(C)Cc2ccc(C(=O)O)cc2)[C@@H](C)CN([C@H](C)CO)C3=O)cc1	99	nt	0	1	nt
Cc1ccc(-c2nn3c(-c4ccco4)nnc3c3ccccc23)cc1S(=O)(=O)NCC1CCCO1 (stereo not drawn)	94	-7	39	-31	3
O=C1C2C3C=CC(CO)(O3)C2C(=O)N1c1ccccc1-c1ccccc1 (stereo not drawn)	94	nt	50*	2	4
COc1cccc(CNC(=O)Cn2c(=O)oc3ccccc32)c1OC	98	-10	38	15	-5
C=CC[n+]1c(C)csc1Nc1ccc(C)cc1	101	10	52*	-9	0
Cc1ccc(-n2cc(CNCCc3cscn3)c(-c3ccc(F)cc3)n2)cc1	101	-14	14	22	nt
CCOC(=O)/C(=C\c1ccc(OC(F)F)cc1)C1=Nn2c(nnc2-c2ccc(Cl)cc2)SC1	88	-20	60*	-9	51*
Cc1ccc(CN(C)CC(=O)Nc2ccc3c(c2)CCC3)cc1	101	-16	-1	6	nt
CC(C)Oc1ccccc1C1CC(=O)Nc2cc3c(cc21)OCO3 (stereo not drawn)	93	-24	57*	6	42*

High-throughput results from PubChem BioAssay.
